Only some compounds are listed: those with a hit (about 13% of all), similar ones and a draw of the others.
USP30 block: blocks human USP30 ubiquitin-rhodamine cleavage; Q70CQ3; purified USP30, Ub-rhodamine cleavage fluorescence; inhibition, % at 25 µM; 47,000 compounds, 5.3% hits
USP10 block: inhibitors of human USP10 deubiquitinase. Q14694. 47,000 compounds, 1.1% hits. inhibition, % at 20 µM. AID 1645856. purified USP10, Ub-rhodamine fluorescence, 60 min
USP17 block: inhibitors of human USP17 deubiquitinase; purified USP17, Ub-rhodamine cleavage fluorescence, 3 h; inhibition, % at 50 µM; 47,000 compounds, 6.5% hits
OTUD3 block: inhibitors of human OTUD3 deubiquitinase; Q5T2D3; purified OTUD3, Ub-rhodamine fluorescence, 2 h; inhibition, % at 25 µM; 47,000 compounds, 0.7% hits; AID 1645858
USP28 inh: inhibitors of human USP28 deubiquitinase | Q96RU2 | purified USP28, Ub-rhodamine cleavage fluorescence, 30 min | inhibition, % at 25 µM | 47,000 compounds, 3% hits | AID 1645857
USP8 block: human USP8 deubiquitinase inhibition. P40818. purified USP8, Ub-rhodamine cleavage fluorescence, 30 min. inhibition, % at 20 µM. 47,000 compounds, 4.2% hits
Active calls of the source: *; . = not tested or not shown. Cut-off read from the data, not from the text of the source: active = inhibition above about 30%; inactive = the rest.

SMILES	USP30 block	USP10 block	USP17 block	OTUD3 block	USP28 inh	USP8 block
CC(=O)N[C@@H]1CC[C@H](O)[C@@H](N2CCN(c3ccccc3)CC2)[C@@H]1O	3	0	-3	-5	-7	-9
CCOc1ccccc1NC(=O)Cn1ccn2nc(-c3ccc(OC)cc3)cc2c1=O	43*	7	50*	6	6	4
COc1ccc(CCNC(=O)CSc2cn(CCNC(=O)c3ccc(F)cc3)c3ccccc23)cc1OC	68*	0	50*	24	8	-16
COc1cnc(CSc2ccccc2)cc1OCC(=O)Nc1ccc(F)cc1	43*	0	29	14	9	8
N#Cc1ccc(-c2ccc(S(=O)(=O)C3CCN(Cc4cccc(C(F)(F)F)c4)CC3)cc2)cc1	-141	-4	-37	-23	-22	-13
O=C(c1ccncn1)N1CCCC(c2ncc(Cc3ccccc3Cl)o2)C1 (centres undefined)	-16	-2	0	0	-1	3
CN(C)c1cccc(NC(=O)[C@@H]2C[C@]3(C)N[C@@]2(C)C(C)(C)OC3=O)c1	4	0	7	8	2	27
Cc1ccc(NC(=O)Cn2cc(-c3nc(C4CC4)no3)ccc2=O)cc1	36*	17	15	26	14	29
CC(=O)Nc1ccc(C)n(CC(=O)N2CCC3(CC2)OCCO3)c1=O	8	2	-2	-6	-9	0
O=C(O)CC1(CC(=O)NCc2ccc(F)cc2)CCCCC1	21	-4	11	15	9	22
COc1ccccc1CN1CCC(c2nn(C)c3nccnc23)CC1	-22	0	-15	-1	-5	1
Cc1cc(NC(=O)Cn2c(=O)n(Cc3ccco3)c(=O)c3ccc(C(=O)NCCc4ccccc4)cc32)n[nH]1	74*	66*	82*	77*	84*	87*
COc1ccc(C(=O)NCCn2ccc3ccccc32)cc1	-58	-7	-24	-23	-15	-13
O=C(Cc1nnc(-c2cnccn2)o1)NCc1cccc(Cl)c1	-5	4	-5	-10	-2	-7
C[C@H](NC(=O)c1cccs1)c1nnc2ccccn12	30*	2	12	16	20	28
CNc1nc2c(c(=O)n1-c1ccccc1)CN(C(=O)c1ccccc1)CC2	8	-2	3	6	6	7
O=S(=O)(Nc1nc2ccc(S(=O)(=O)N3CCCC3)cc2s1)c1ccc(F)cc1	-48	14	9	-3	-7	-2
O=C(CN1CCCCC1c1nc(-c2cccc(F)c2)no1)NCc1ccccc1 (centres undefined)	22	1	-9	7	3	-28
O=C(COc1ccc2ccc(=O)oc2c1)c1ccc2c(c1)OCCO2	-179	-3	43*	-3	-20	2
O=C(COc1ccccc1)N(Cc1ccccc1O)c1ccccc1Cl	33*	15	29	15	25	14
CC(=O)c1ccc(NC(=O)Cn2nc(-c3ccc(C)cc3)cc(NC(=O)C(C)C)c2=O)cc1	-28	-5	-13	-6	-11	0
COc1ccc(NC(=O)Cc2nnc(SCC(=O)c3ccccc3)n2C)cc1	20	1	25	-1	0	-11
CSc1ccc(CCNC(=O)C2CCN(c3nc4ccccc4[nH]3)CC2)cc1	-2	2	-7	-6	18	-28
CC(C)c1noc(-c2cc(=O)n(CC(=O)Nc3ccccc3)c3ccccc23)n1	-6	5	2	-2	-7	2
O=C(Nc1ccc(Cl)cc1Cl)c1ccn(COc2ccccc2F)n1	45*	0	36*	12	18	20
SMILES	USP30 block	USP10 block	USP17 block	OTUD3 block	USP28 inh	USP8 block
CCn1c(CNc2ccc(Cl)cc2)nnc1SCC(=O)Nc1ccccc1	9	5	0	2	64*	2
O=C(Cc1ccc(F)cc1)N1CCN(c2nc3c(F)cccc3s2)CC1	6	1	-4	0	0	-9
Cc1onc(-c2c(Cl)cccc2Cl)c1C(=O)Nc1ccc(Br)cn1	5	9	-5	2	0	4
COc1ccc(NC(=O)COc2cc(C)nc(-c3ccc(C)cc3)n2)c(OC)c1	58*	30*	63*	10	12	46*
Cc1ccc(S(=O)(=O)Nc2cccc(Cl)c2)cc1NC(=O)CCc1ccccc1	15	15	22	9	10	17
COc1ccc(-c2cc(C(C)=O)c(C)n2CCC(=O)Nc2ccc(OC)cc2OC)cc1	81*	0	33*	8	0	-2
Cc1ccc(C(=O)O)cc1NC(=O)C(Sc1cccc(NC(=O)c2ccccc2C)c1)c1ccccc1 (centres undefined)	78*	37*	92*	49*	55*	27
O=C(Nc1cccc(Br)c1)c1cccc(N2CCCCS2(=O)=O)c1	-16	1	-9	-2	-1	5
CC(O)c1nc2ccccc2n1CC(O)COc1ccc(Br)cc1 (centres undefined)	8	-7	6	3	-2	13
COc1ccc(CNC(=O)[C@H]2C=CCN2C(=O)c2ccco2)cc1	-15	-2	-1	0	0	-7
COc1ccc(NC(=O)c2cc(-c3cccnc3)n[nH]2)cc1Cl	94*	9	44*	9	91*	65*
O=C(CSc1nnc(-c2cccc(Cl)c2)o1)N1CCCc2ccccc21	32*	6	23	24	23	20
COc1ccccc1-c1cc(=O)oc(-c2ccc(Cl)cc2Cl)n1	-15	3	1	-7	-8	2
O=C(CCCCn1c(=O)c2ccccc2n(CC(=O)NCCC2=CCCCC2)c1=O)NCc1ccc2c(c1)OCO2	.	13	33*	-1	.	-1
NC(=O)c1nc(-c2cccc(F)c2)nc2c1[nH]c(=O)n2C1CCCCC1	-16	-7	51*	3	-13	-16
O=C(Cc1ccc(F)cc1)N1CCOC(Cn2ccnc2)C1 (centres undefined)	.	-1	1	-2	.	1
CC(C)N1CCN(C(=O)CN2CCC3(CCC2=O)NC(=O)c2ccccc2N3)CC1 (centres undefined)	18	1	19	9	9	32*
CCC(C)[C@H](NC(=O)N1CCn2c1nc1ccccc12)C(=O)NCCc1ccccc1 (some centres undefined)	30*	0	35*	9	25	7
N#Cc1ccccc1OCC(=O)NC1CCCc2ccccc21 (centres undefined)	1	0	-9	-4	-9	-177
